Here are results for 15 molecules from PubChem BioAssay AID567 (The Scripps Research Institute Molecular Screening Center, 2006).

Among all 65,000 compounds or so, about 370 (0.57%) were called active.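 The calls were made as follows: active = activation above the screen-wide mean activation plus 3 SD (cut at about 19% in these data); inactive = the rest.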 The sample as a whole holds a higher share of actives than the screen did.

This assay deals with 5-hydroxytryptamine receptor 1A (Homo sapiens) (UniProt P08908). In words: agonism at serotonin HTR1A receptor – cell-based, CHO, Ga15 NFAT-bla reporter, primary screen (AID 567).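 Also: 0% = DMSO wells and 100% = 5-CT at EC100.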 The following applies: CHO 5-HT1a Ga15 NFAT-bla reporter, FRET ratio; at 10 µM; hits give high values.
Sequence of 5-hydroxytryptamine receptor 1A (Homo sapiens) (P08908 whole entry, looked up): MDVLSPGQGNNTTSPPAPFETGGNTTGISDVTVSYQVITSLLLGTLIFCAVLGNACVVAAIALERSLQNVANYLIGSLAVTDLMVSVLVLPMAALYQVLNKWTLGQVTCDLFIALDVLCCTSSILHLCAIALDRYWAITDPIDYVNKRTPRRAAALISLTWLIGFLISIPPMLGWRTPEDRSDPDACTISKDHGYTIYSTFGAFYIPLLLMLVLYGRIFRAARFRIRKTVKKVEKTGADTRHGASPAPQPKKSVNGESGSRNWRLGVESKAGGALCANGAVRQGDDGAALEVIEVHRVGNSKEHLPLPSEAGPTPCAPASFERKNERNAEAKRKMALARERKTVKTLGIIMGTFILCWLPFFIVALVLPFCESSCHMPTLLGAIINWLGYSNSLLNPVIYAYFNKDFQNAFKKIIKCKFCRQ
Consider `CC1(C)C(c2ccccc2)=NC(c2cccnc2)=[N+]1[O-]`, for which the activation was 49.7% (active).

Take `CCc1cccc2c(C#N)cn(CC(=O)N3CCOCC3)c12`: the activation was 60.2% (active).

As to `O=C(c1cc(-c2ccncc2)nc2ccccc12)N1CCC2(CC1)OCCO2`, the activation was -2.03% (inactive).

For the molecule `Cc1cccc(-n2c(C)nc3cc(C(=O)N4CCC5(CC4)OCCO5)ccc32)c1`, the activation is 27.3% (active).

Consider `CC(=O)N(C1=NCCCS1)c1ccccc1F`, for which the activation is -0.07% (inactive).

Consider `Fc1cccc(F)c1CN1CCN(Cc2c(F)cccc2F)CC1`, for which the activation was -2.86% (inactive).

As to `COC(=O)C(O)(c1ccc(NC(=O)c2ccco2)c(OC)c1)C(F)(F)F` (stereo not given), the activation was -0.22% (inactive).

As to `COC(=O)C(c1ccccc1)N1CCCCCC1` (stereo not given), the activation is 1.53% (inactive).

For `Cc1ccc(Cn2nnnc2CN2CCC(n3nnc4ccccc43)CC2)cc1`, the activation is -1.46% (inactive).

As to `CN1CCN(Cc2ccccc2C(F)(F)F)CC1`, the activation was -1.3% (inactive).

On to `Cc1ccc2c(c1)C1CN(C)CCC1N2C(=O)Cn1nnc(-c2ccccc2F)n1` (stereo not given), for which the activation was 1.76% (inactive).

`O=C(c1cc2nc(-c3ccccc3)cc(-c3ccccc3)n2n1)N1CCC2(CC1)OCCO2`: the activation was 0.72% (inactive).

As to `CCOC(=O)C1CN(C)CCC1=O` (stereo not given), the activation was -3.2% (inactive).

For the molecule `O=C(O)C1CSC(c2cccnc2)N1` (stereo not given), the activation is -3.3% (inactive).

For the molecule `CC(=O)N1CN2CN(C(C)=O)CC(C(=O)c3ccc(Br)cc3)(C2)C1`, the activation was 0.98% (inactive).
